Experimental data taken from PubChem BioAssay (NCI).
Compounds without any hit were thinned out: in the full panel of roughly 83,000, 20% have a hit.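 Results are percent growth after 48 hours of single-concentration exposure. 100 means growth as in untreated cells, lower positive values show inhibition; negative values down to -100 show cell death.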 Values without a mark were called inactive. Activity calls are given as the source filed them. Rule for the calls: active = growth percent below 10; inactive = the rest.

tested on: SK-MEL-2 melanoma; assay: NCI-60 one-dose screen, 48 h (100 = growth as untreated, 0 = no growth, -100 = all killed); details: 10 µM unless noted

Structure (SMILES) | growth
CCCCCCCCCCCCCCCCCC(=O)Nc1ccc(O)cc1 | 83.1%
COc1cc(C(=O)Nc2ccc(N(C)C)cc2)cc(OC)c1OC | 78.8%
CC(=O)O.[In] | 98.4%
CCn1cnc(C[C@H](NC(=O)[C@@H](NC(=O)Nc2cc(C(F)(F)F)cc(C(F)(F)F)c2)C(C)(C)C)C(=O)OC)c1 | -91% [100 µM] (active)
CC(O)c1cc[cH-]c1.[Fe+2].c1cc[cH-]c1 (stereo not given) | 109%
CC(=O)Nc1ccc(S(=O)(=O)Cl)cc1 | 111%
O=C(OCC1CC2(Cl)C(Cl)=C(Cl)C1(Cl)C2(Cl)Cl)C1C(C(=O)OCC2CC3(Cl)C(Cl)=C(Cl)C2(Cl)C3(Cl)Cl)C2(Cl)C(Cl)=C(Cl)C1(Cl)C2(Cl)Cl (stereo not given) | 111%
COc1ccc(/C=C/C(=O)/C=C/c2cc3ccccc3[nH]c2=O)cc1 | 95.9%
CC(=O)NCCN | 115%
NC(CSC(c1ccccc1)(c1ccccc1)c1ccccc1)C(=O)NCC(=O)O (stereo not given) | 38.3%
CC(Br)c1nc2ccccc2cc1C(N)=O (stereo not given) | 110%
CC(C)(C)c1cc(C[P+](c2ccc(Cl)cc2)(c2ccc(Cl)cc2)c2ccc(Cl)cc2)cc(C(C)(C)C)c1O | 76.2%
CC(C)OCC1CO1 (stereo not given) | 123%
N#CCc1ncc(-c2ccc(C(F)(F)F)cc2)c(NC2CCCCCC2)n1 | -22.1% [100 µM] (active)
O=C(NCCNCCO)c1cc([N+](=O)[O-])cc([N+](=O)[O-])c1O | 117%
CCCCS(=O)(=O)c1cc(Nc2ccc(O)c3c2C(=O)c2ccccc2C3=O)ccc1C | 92.5%
Cn1c2ccccc2c2ccccc21 | 99.4%
CCCCCCCCC(=O)Nc1ccc(O)cc1 | 93%
CCCCN(CCCC)c1ccc(C(=O)O)cc1 | 83.5%
CCCCCCCCCCCCCCCCCCOP(=O)(O)O | 124%

Structure (SMILES) | growth
COC1=CC(c2ccc[nH]2)=N/C1=C\c1[nH]c(C)c(C(=O)CCCCC(=O)NC(C)(C)C)c1C | 98%
O=C(CCC(=O)N(CCO)CCO)N(CCO)CCO | 102%
O=C(CCl)NC1c2ccccc2Oc2ccccc21 | 63%
O=P(OCCCl)(OCCCl)C(O)c1ccccc1Cl (stereo not given) | 112%
Oc1ccc(Br)cc1/C=N/NC(=S)NC12CC3CC(CC(C3)C1)C2 | 48.2%
O=C1C(=O)c2ccccc2C(O)=C1CCCc1ccc(Oc2ccccc2)cc1 | 72.5%
O=C(O)COc1ccc([N+](=O)[O-])cc1Cl | 107%
CC(=O)N(N=O)c1ccc([N+](=O)[O-])cc1Cl | 73.1%
COC(=O)c1cc(Nc2ccc(O)c3c2C(=O)c2c([N+](=O)[O-])ccc(O)c2C3=O)cc(C(=O)OC)c1 | 10.6%
COC(=O)C(N)CC(C)C (stereo not given) | 101%
CC(C)(CNC1CCCCC1)OC(=O)c1ccccc1 | 116%
COc1ccc(-c2nnc(SCC(=O)Nc3ccc(C(=O)/C=C/c4cc(OC)c(OC)c(OC)c4)cc3)n2-c2ccccc2)cc1OC | -26.1% [100 µM] (active)
CCCCCCC(C(=O)OCC)(C(=O)OCC)C1CCCCCC1 | 114%
O=C(NC1CCN(Cc2ccccc2)CC1)c1cc(-c2cccnc2)nc2ccc(Cl)cc12 | 100%
CC(=O)CC(=O)OC/C=C(/C)CCC=C(C)C | 126%
CCn1cnc(C[C@H](NC(=O)[C@@H](NC(=O)Nc2cc(C(F)(F)F)cc(C(F)(F)F)c2)C(C)C)C(=O)OC)c1 | -86% [100 µM] (active)
CN(C)CCOC(=O)C(C)(C)C | 103%
CCCCCCCCCCCCCCCCNC(=S)N/N=C/c1ccc(O)cc1O | 75.4%
CC(=O)C(CO)C(=O)Nc1ccccc1 (stereo not given) | 90.4%
COC(=O)[C@H](Cc1cn(C)cn1)NC(=O)[C@H](Cc1c[nH]c2ccccc12)NC(=O)Nc1cc(C(F)(F)F)cc(C(F)(F)F)c1 | -82.6% [100 µM] (active)

tested on: SN12C renal; assay: as above; details: 10 µM unless noted

Structure (SMILES) | growth
CCCCCCCCCCCCCCCCCC(=O)Nc1ccc(O)cc1 | 75.7%
COc1cc(C(=O)Nc2ccc(N(C)C)cc2)cc(OC)c1OC | 94.2%
CC(=O)O.[In] | 109%
CCn1cnc(C[C@H](NC(=O)[C@@H](NC(=O)Nc2cc(C(F)(F)F)cc(C(F)(F)F)c2)C(C)(C)C)C(=O)OC)c1 | -96.2% [100 µM] (active)
CC(O)c1cc[cH-]c1.[Fe+2].c1cc[cH-]c1 (stereo not given) | 98.9%
CC(=O)Nc1ccc(S(=O)(=O)Cl)cc1 | 94.5%
O=C(OCC1CC2(Cl)C(Cl)=C(Cl)C1(Cl)C2(Cl)Cl)C1C(C(=O)OCC2CC3(Cl)C(Cl)=C(Cl)C2(Cl)C3(Cl)Cl)C2(Cl)C(Cl)=C(Cl)C1(Cl)C2(Cl)Cl (stereo not given) | 105%
COc1ccc(/C=C/C(=O)/C=C/c2cc3ccccc3[nH]c2=O)cc1 | 66.5%
CC(=O)NCCN | 104%
NC(CSC(c1ccccc1)(c1ccccc1)c1ccccc1)C(=O)NCC(=O)O (stereo not given) | 70.7%
CC(Br)c1nc2ccccc2cc1C(N)=O (stereo not given) | 90.5%
CC(C)(C)c1cc(C[P+](c2ccc(Cl)cc2)(c2ccc(Cl)cc2)c2ccc(Cl)cc2)cc(C(C)(C)C)c1O | 91.6%
CC(C)OCC1CO1 (stereo not given) | 109%
N#CCc1ncc(-c2ccc(C(F)(F)F)cc2)c(NC2CCCCCC2)n1 | 30.4% [100 µM]
O=C(NCCNCCO)c1cc([N+](=O)[O-])cc([N+](=O)[O-])c1O | 96.1%
CCCCS(=O)(=O)c1cc(Nc2ccc(O)c3c2C(=O)c2ccccc2C3=O)ccc1C | 71.5%
Cn1c2ccccc2c2ccccc21 | 107%
CCCCCCCCC(=O)Nc1ccc(O)cc1 | 94.3%
CCCCN(CCCC)c1ccc(C(=O)O)cc1 | 97.9%
CCCCCCCCCCCCCCCCCCOP(=O)(O)O | 94.1%

Structure (SMILES) | growth
COC1=CC(c2ccc[nH]2)=N/C1=C\c1[nH]c(C)c(C(=O)CCCCC(=O)NC(C)(C)C)c1C | 55.3%
O=C(CCC(=O)N(CCO)CCO)N(CCO)CCO | 106%
O=C(CCl)NC1c2ccccc2Oc2ccccc21 | 81.1%
O=P(OCCCl)(OCCCl)C(O)c1ccccc1Cl (stereo not given) | 111%
Oc1ccc(Br)cc1/C=N/NC(=S)NC12CC3CC(CC(C3)C1)C2 | 20.1%
O=C1C(=O)c2ccccc2C(O)=C1CCCc1ccc(Oc2ccccc2)cc1 | 77.8%
O=C(O)COc1ccc([N+](=O)[O-])cc1Cl | 88.7%
CC(=O)N(N=O)c1ccc([N+](=O)[O-])cc1Cl | 47.4%
COC(=O)c1cc(Nc2ccc(O)c3c2C(=O)c2c([N+](=O)[O-])ccc(O)c2C3=O)cc(C(=O)OC)c1 | 70.5%
COC(=O)C(N)CC(C)C (stereo not given) | 17.6%
CC(C)(CNC1CCCCC1)OC(=O)c1ccccc1 | 95.1%
COc1ccc(-c2nnc(SCC(=O)Nc3ccc(C(=O)/C=C/c4cc(OC)c(OC)c(OC)c4)cc3)n2-c2ccccc2)cc1OC | 31.8% [100 µM]
CCCCCCC(C(=O)OCC)(C(=O)OCC)C1CCCCCC1 | 101%
O=C(NC1CCN(Cc2ccccc2)CC1)c1cc(-c2cccnc2)nc2ccc(Cl)cc12 | 63.1%
CC(=O)CC(=O)OC/C=C(/C)CCC=C(C)C | 94.5%
CCn1cnc(C[C@H](NC(=O)[C@@H](NC(=O)Nc2cc(C(F)(F)F)cc(C(F)(F)F)c2)C(C)C)C(=O)OC)c1 | -86.8% [100 µM] (active)
CN(C)CCOC(=O)C(C)(C)C | 102%
CCCCCCCCCCCCCCCCNC(=S)N/N=C/c1ccc(O)cc1O | 74.2%
CC(=O)C(CO)C(=O)Nc1ccccc1 (stereo not given) | 101%
COC(=O)[C@H](Cc1cn(C)cn1)NC(=O)[C@H](Cc1c[nH]c2ccccc12)NC(=O)Nc1cc(C(F)(F)F)cc(C(F)(F)F)c1 | -83.7% [100 µM] (active)
